Where “and” joins values, the source holds several entries; their conditions need not be identical. Equal entries are not always repeated. The whole screen tested about 5,500 compounds, of which about 2,000 (36%) were called active. Roughly 18% stayed inconclusive and do not appear here. Rule as the data show it: active = normalized growth mostly below about 0.91 (no sharp cut-off); inconclusive = no clear call, values can overlap the other calls; inactive = mostly above about 0.92. The list shows a part of the results.
Experiment: chemical genetic growth profiling, strain panel (AID 1159580);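 also: tested at 20 µM; growth read once vehicle control cultures reached saturation at 30 °C; 1 = growth at the plate median or of vehicle wells; lower values mean less growth of the strain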
Conditions: S. cerevisiae deletion strains, growth OD

Measured: normalized growth

COC1=C(OC)C(=O)C(C/C=C(\C)CC/C=C(\C)CC/C=C(\C)CC/C=C(/C)CC/C=C(\C)CC/C=C(\C)CC/C=C(\C)CC/C=C(\C)CC/C=C(\C)CCC=C(C)C)=C(C)C1=O
inactive: locus YAL013W, strain DEP1, stronger effect = lower value 0.999 | locus YAL021C, strain ccr4, stronger effect = lower value 0.983 | locus YAL026C, strain drs2, stronger effect = lower value 0.97 | locus YAL030W, strain snc1, stronger effect = lower value 0.989 | locus YBL061C, strain skt5, stronger effect = lower value 0.996 | locus YBR009C, strain hhf1, stronger effect = lower value 1.01 | locus YBR021W, strain FUR4, stronger effect = lower value 1.07 | locus YBR023C, strain chs3, stronger effect = lower value 0.978 | locus YBR171W, strain sec66, stronger effect = lower value 0.973 | locus YBR229C, strain ROT2, stronger effect = lower value 0.959 | locus YBR231C, strain swc5, stronger effect = lower value 0.974 | locus YBR279W, strain paf1, stronger effect = lower value 0.989 | locus YCL011C, strain gbp2, stronger effect = lower value 0.96 | locus YCL016C, strain dcc1, stronger effect = lower value 0.994 | locus YCL029C, strain bik1, stronger effect = lower value 0.969 | locus YCL069W, strain vba3, stronger effect = lower value 0.972 | locus YCR088W, strain abp1, stronger effect = lower value 0.972 | locus YDL005C, strain med2, stronger effect = lower value 0.977 | locus YDL035C, strain GPR1, stronger effect = lower value 1.03 | locus YDL040C, strain nat1, stronger effect = lower value 0.983 | locus YDL074C, strain BRE1, stronger effect = lower value 1.11 | locus YDL101C, strain DUN1, stronger effect = lower value 0.982 | locus YDL134C, strain PPH21, stronger effect = lower value 1.01 | locus YDL185W, strain tfp1, stronger effect = lower value 0.991 | locus YDL192W, strain arf1, stronger effect = lower value 1.02 | locus YDR001C, strain nth1, stronger effect = lower value 0.989 | locus YDR069C, strain doa4, stronger effect = lower value 0.96 | locus YDR101C, strain arx1, stronger effect = lower value 1.02 | locus YDR137W, strain rgp1, stronger effect = lower value 0.983 | locus YDR159W, strain sac3, stronger effect = lower value 0.963 | locus YDR162C, strain NBP2, stronger effect = lower value 0.972 | locus YDR195W, strain ref2 0.963 | locus YDR297W, strain sur2, stronger effect = lower value 0.975 | locus YDR318W, strain mcm21, stronger effect = lower value 0.984 | locus YDR334W, strain swr1, stronger effect = lower value 0.969 | locus YDR335W, strain msn5, stronger effect = lower value 0.974 | locus YDR388W, stronger effect = lower value 1 | locus YDR392W, strain spt3, stronger effect = lower value 0.967 | locus YDR502C, strain sam2, stronger effect = lower value 0.989 | locus YEL003W, strain gim4, stronger effect = lower value 0.983 | locus YEL037C, strain rad23, stronger effect = lower value 0.981 | locus YEL061C, strain CIN8 (second series), stronger effect = lower value 0.941 | locus YEL061C, strain CIN8, stronger effect = lower value 1.01 | locus YER015W, strain faa2, stronger effect = lower value 0.979 | locus YER016W, strain bim1, stronger effect = lower value 0.978 | locus YER110C, stronger effect = lower value 0.983 | locus YER111C, strain swi4, stronger effect = lower value 0.958 | locus YER155C, strain BEM2 (second series), stronger effect = lower value 0.982 | locus YER155C, strain BEM2, stronger effect = lower value 1 | locus YER167W, strain BCK2, stronger effect = lower value 1 | locus YFR010W, strain ubp6, stronger effect = lower value 0.964 | locus YGL078C, strain dbp3, stronger effect = lower value 1.01 | locus YGL086W, strain mad1, stronger effect = lower value 1.04 | locus YGL167C, strain pmr1, stronger effect = lower value 0.981 | locus YGL173C, strain kem1, stronger effect = lower value 0.982 | locus YGL227W, strain vid30, stronger effect = lower value 0.96 | locus YGL240W, strain doc1, stronger effect = lower value 0.974 | locus YGL248W, strain PDE1, stronger effect = lower value 0.999 | locus YGL253W, strain hxk2, stronger effect = lower value 0.988 | locus YGR078C, strain PAC10, stronger effect = lower value 0.996 | locus YGR135W, strain pre9, stronger effect = lower value 1 | locus YGR252W, strain gcn5, stronger effect = lower value 1.02 | locus YHR013C, strain ard1, stronger effect = lower value 0.957 | locus YHR027C, strain rpn1, stronger effect = lower value 0.968 | locus YHR030C, strain SLT2, stronger effect = lower value 1.02 and 1.01 | locus YHR079C, strain IRE1 (second series), stronger effect = lower value 0.986 | locus YHR079C, strain IRE1, stronger effect = lower value 1.02 | locus YHR094C, strain hxt1, stronger effect = lower value 0.999 | locus YHR129C, strain ARP1, stronger effect = lower value 1.01 | locus YHR142W, strain chs7, stronger effect = lower value 0.972 | locus YHR200W, strain rpn10, stronger effect = lower value 0.976 | locus YIL066C, strain RNR3, stronger effect = lower value 1.01 | locus YIL073C, strain SPO22, stronger effect = lower value 1.03 | locus YIL125W, strain kgd1, stronger effect = lower value 0.998 | locus YIR030C, strain dcg1, stronger effect = lower value 0.995 | locus YJL092W, strain hpr5, stronger effect = lower value 0.958 | locus YJL095W, strain BCK1 (second series), stronger effect = lower value 0.973 | locus YJL095W, strain BCK1, stronger effect = lower value 1.01 and 0.989 | locus YJL115W, strain asf1, stronger effect = lower value 0.969 | locus YJL129C, strain trk1, stronger effect = lower value 0.979 | locus YJL134W, strain LCB3, stronger effect = lower value 0.991 | locus YJL154C, strain vps35, stronger effect = lower value 0.976 | locus YJL164C, strain tpk1, stronger effect = lower value 0.999 | locus YJL166W, strain qcr8, stronger effect = lower value 0.978 | locus YJL168C, strain set2, stronger effect = lower value 0.994 | locus YJL187C, strain SWE1 (second series), stronger effect = lower value 0.985 | locus YJL187C, strain SWE1, stronger effect = lower value 0.984

Reference: PubChem BioAssay AID1159580 (chemical genetic matrix, 2015)
